According to the supplement of paper PMC10849652:
Targets with a hit are over-represented here; the source holds about 7,900 in all. About 0.6% of all pairs of compound and target were hits. Values without a mark were called inactive.

Assays:
Experiment in all cases: log2 fold change, soluble protein after heating vs DMSO (PISA); higher = thermal stabilisation; K562 cells, 10 uM, 30 min; active = over 0.2 and 3.5 SD of the protein, either way, in both replicates (recomputed)
[1] = compound: CC[C@@H]1C(=O)N(C)c2cnc(Nc3ccc(C(=O)NC4CCN(C)CC4)cc3OC)nc2N1C1CCCC1
Outline: (§1)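 Quantification of soluble protein used TMTpro 16plex LC-MS/MS, with channel sums equalised. Samples were the supernatant after 21,000xg for 90 min of pooled aliquots from K562 cells (2×10^6 cells/mL) treated with 10 μM compound for 30 min, heated for 3 min over 48°C-58°C, and extracted in PBS with 0.5% NP-40 at 4°C. Values, from duplicates, describe thermal stability against control samples on a log2 fold-change scale.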

[2] = compound: CC[C@@H]1C(=O)N(C)c2cnc(Nc3ccc(C(=O)N[C@H]4CC[C@H](N5CCN(CC6CC6)CC5)CC4)cc3OC)nc2N1C(C)C [volasertib]
Outline: as §1

[3] = compound: CC[C@H](C)N1C=C(C2=C(C=C(C=C21)C3=CN=C(C=C3)N4CCNCC4)C(=O)NCC5=C(C=C(NC5=O)C)C)C
Outline: as §1

[4] = compound: CC[C@H](C)[C@@H](C(=O)N[C@@H]([C@@H](C)O)C(=O)N[C@@H](CC(C)C)C(=O)[C@]1(CO1)C)NC(=O)[C@H]([C@@H](C)CC)N(C)C(=O)C [epoxomicin]
Outline: as §1

[5] = compound: CCn1c(C(=O)N(C2CC2)C2CC2)cc2c3c(ncn3C)c(Nc3cc(C)n(C)n3)nc21
Outline: as §1

[6] = compound: CCn1cc(-c2ccnc3[nH]c(-c4cccc(CN(C)C)c4)cc23)c(-c2ccc(NC(=O)N(C)C)cc2)n1
Outline: as §1

[7] = compound: CN(C)CC(=O)Nc1ccc2[nH]c(=O)c3ccccc3c2c1
Outline: as §1

[8] = compound: CN(CCOC1=CC=C(C=C1)C[C@H]2C(=O)NC(=O)S2)C3=CC=CC=N3 (racemic) [rosiglitazone]
Outline: as §1

[9] = compound: CN1C2=C(C3=C1C(=O)N(N=C3)CC4=CC(=CC=C4)N)SC(=C2)S(=O)C
Outline: as §1

[10] = compound: CN1CCC(CNc2ccc3ncc(-c4cccc(OC(F)(F)F)c4)n3n2)CC1
Outline: as §1

[11] = compound: CN1CCN(CCOc2cc(OC3CCOCC3)c3c(Nc4c(Cl)ccc5c4OCO5)ncnc3c2)CC1 [saracatinib]
Outline: as §1

[12] = compound: CN1CCN(c2nc(C3=C(c4c[nH]c5ccccc45)C(=O)NC3=O)c3ccccc3n2)CC1 [sotrastaurin]
Outline: as §1

[13] = compound: CN1CC[C@H](c2c(O)cc(O)c3c(=O)cc(-c4ccccc4Cl)oc23)[C@H](O)C1 [alvocidib]
Outline: as §1

[14] = compound: CN1CCc2c(c3ccccc3n2Cc2ccc(C(=O)NO)cc2)C1 [Tubastatin A]
Outline: as §1

[15] = compound: CNC(=O)C1=CC=CC=C1NC2=NC(=NC=C2Cl)NC3=C(C=C(C=C3)N4CCOCC4)OC
Outline: as §1

[16] = compound: CNC(=O)c1ccc(Nc2ncc(C(F)(F)F)c(NCc3nccnc3N(C)S(C)(=O)=O)n2)cc1 [defactinib]
Outline: as §1

[17] = compound: CNCc1ccc(-c2[nH]c3cc(F)cc4c3c2CCNC4=O)cc1 [rucaparib]
Outline: as §1

[18] = compound: CNc1nc(-c2ccc3c(N)n[nH]c3c2)cc(N2C[C@@H](C(=O)NC3CCCCC3)CC[C@H]2C)n1
Outline: as §1

[19] = compound: COC(=O)N[C@@H](C)CNc1nccc(-c2cn(C(C)C)nc2-c2cc(Cl)cc(NS(C)(=O)=O)c2F)n1 [encorafenib]
Outline: as §1

[20] = compound: COC(=O)[C@H](CCSC)NC(=O)C1=C(C=C(C=C1)NC[C@H](CS)N)C2=CC=CC=C2
Outline: as §1

Chain of UniProt Q13948 (Q13948 whole entry, looked up): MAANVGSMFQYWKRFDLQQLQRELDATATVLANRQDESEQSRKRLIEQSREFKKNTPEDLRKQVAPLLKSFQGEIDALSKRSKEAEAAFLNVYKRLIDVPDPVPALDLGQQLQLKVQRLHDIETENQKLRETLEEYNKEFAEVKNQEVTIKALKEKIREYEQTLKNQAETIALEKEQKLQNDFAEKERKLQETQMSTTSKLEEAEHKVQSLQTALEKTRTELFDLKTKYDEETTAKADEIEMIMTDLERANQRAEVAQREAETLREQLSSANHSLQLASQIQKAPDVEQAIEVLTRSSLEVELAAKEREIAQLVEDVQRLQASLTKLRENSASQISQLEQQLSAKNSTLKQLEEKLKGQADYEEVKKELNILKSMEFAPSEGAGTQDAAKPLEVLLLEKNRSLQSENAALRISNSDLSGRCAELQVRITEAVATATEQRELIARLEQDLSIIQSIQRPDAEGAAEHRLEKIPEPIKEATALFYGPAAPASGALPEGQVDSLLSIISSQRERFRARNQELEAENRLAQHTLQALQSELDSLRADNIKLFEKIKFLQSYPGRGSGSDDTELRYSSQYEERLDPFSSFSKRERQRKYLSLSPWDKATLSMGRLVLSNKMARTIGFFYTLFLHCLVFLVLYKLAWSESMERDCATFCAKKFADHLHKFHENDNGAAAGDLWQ
Chain of UniProt P39656 (P39656 whole entry, looked up): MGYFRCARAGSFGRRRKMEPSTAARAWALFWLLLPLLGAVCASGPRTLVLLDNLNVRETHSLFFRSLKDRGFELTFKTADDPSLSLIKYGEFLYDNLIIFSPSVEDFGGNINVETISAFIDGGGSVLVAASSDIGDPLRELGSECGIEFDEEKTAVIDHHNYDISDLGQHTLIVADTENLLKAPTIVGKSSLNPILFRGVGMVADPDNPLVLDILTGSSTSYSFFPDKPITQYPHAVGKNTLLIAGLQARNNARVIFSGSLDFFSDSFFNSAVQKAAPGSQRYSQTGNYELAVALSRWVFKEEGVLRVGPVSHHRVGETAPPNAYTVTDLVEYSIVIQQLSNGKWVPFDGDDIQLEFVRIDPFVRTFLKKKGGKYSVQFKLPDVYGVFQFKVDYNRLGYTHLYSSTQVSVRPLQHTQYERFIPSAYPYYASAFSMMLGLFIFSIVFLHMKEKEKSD
Chain of UniProt Q16531 (Q16531 whole entry, looked up): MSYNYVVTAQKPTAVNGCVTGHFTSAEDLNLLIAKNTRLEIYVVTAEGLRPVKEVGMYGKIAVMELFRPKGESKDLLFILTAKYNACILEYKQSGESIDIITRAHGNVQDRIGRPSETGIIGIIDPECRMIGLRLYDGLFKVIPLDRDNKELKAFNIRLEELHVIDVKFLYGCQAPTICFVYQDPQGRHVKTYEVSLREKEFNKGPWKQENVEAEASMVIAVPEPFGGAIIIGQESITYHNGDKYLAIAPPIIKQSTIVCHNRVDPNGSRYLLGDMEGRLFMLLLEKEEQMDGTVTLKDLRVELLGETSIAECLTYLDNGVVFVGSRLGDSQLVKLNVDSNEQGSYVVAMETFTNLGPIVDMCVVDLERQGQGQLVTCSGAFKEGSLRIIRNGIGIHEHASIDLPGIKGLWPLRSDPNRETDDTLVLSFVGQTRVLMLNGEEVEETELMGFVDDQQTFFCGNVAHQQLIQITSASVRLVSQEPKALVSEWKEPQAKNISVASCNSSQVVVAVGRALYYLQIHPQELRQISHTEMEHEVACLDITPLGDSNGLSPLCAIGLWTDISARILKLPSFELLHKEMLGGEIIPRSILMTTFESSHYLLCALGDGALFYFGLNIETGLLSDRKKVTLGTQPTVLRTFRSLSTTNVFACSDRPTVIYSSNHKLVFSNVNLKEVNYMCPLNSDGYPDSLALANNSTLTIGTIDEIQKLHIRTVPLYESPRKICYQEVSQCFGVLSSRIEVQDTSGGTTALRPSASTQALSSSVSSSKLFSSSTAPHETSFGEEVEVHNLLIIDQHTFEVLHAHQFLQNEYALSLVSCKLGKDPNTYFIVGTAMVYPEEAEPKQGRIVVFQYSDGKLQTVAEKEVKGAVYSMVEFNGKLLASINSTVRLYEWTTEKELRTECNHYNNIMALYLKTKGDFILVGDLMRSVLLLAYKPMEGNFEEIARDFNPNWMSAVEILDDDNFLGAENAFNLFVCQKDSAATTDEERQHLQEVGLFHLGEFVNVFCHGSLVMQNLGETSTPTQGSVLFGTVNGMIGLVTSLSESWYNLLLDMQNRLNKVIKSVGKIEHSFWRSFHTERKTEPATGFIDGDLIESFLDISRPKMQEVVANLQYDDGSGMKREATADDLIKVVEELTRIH
Chain of UniProt Q9Y5Q0 (Q9Y5Q0 whole entry, looked up): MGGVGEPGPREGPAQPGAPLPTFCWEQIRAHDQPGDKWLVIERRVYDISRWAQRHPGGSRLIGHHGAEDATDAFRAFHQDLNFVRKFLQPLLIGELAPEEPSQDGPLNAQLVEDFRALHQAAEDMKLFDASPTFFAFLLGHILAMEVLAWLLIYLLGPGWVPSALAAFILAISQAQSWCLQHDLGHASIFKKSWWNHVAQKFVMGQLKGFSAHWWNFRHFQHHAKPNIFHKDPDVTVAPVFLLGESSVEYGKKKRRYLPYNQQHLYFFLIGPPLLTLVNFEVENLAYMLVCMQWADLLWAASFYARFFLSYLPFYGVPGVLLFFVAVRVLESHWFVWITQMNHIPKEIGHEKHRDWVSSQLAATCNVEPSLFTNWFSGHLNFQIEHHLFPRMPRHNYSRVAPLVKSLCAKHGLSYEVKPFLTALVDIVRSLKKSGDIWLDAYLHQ
Chain of UniProt Q13011 (Q13011 whole entry, looked up): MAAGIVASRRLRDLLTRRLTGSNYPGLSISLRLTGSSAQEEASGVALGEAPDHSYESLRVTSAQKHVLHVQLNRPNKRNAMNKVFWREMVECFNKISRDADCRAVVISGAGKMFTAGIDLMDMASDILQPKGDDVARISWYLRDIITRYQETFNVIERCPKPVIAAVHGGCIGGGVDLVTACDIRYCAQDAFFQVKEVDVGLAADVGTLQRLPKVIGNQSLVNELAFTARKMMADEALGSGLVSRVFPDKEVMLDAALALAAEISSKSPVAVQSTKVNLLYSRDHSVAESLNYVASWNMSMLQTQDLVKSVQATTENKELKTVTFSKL
Chain of UniProt Q13409 (Q13409 whole entry, looked up): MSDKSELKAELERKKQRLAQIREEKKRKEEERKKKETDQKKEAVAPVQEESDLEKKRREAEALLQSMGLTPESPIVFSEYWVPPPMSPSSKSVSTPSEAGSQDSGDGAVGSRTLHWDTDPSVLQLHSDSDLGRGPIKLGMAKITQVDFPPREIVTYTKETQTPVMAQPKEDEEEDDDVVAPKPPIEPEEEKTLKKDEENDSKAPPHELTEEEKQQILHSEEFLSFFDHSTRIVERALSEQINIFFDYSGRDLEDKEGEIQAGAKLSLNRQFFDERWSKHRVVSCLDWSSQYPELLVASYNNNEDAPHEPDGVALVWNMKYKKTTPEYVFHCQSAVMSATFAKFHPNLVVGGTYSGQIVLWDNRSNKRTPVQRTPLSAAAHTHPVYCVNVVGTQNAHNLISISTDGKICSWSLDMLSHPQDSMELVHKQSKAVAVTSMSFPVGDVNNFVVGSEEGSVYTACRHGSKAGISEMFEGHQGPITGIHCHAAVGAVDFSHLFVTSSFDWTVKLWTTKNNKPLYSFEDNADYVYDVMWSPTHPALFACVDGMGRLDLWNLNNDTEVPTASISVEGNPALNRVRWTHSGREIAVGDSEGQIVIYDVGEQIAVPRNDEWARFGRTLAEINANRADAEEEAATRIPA
Chain of UniProt P06730 (P06730 whole entry, looked up): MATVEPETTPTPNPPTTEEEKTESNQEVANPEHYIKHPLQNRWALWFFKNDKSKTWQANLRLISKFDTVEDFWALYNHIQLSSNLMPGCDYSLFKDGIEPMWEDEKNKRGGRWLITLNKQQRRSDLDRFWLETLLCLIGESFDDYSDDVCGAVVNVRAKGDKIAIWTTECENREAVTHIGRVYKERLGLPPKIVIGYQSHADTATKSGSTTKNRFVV
Chain of UniProt Q8NBA8 (Q8NBA8 whole entry, looked up): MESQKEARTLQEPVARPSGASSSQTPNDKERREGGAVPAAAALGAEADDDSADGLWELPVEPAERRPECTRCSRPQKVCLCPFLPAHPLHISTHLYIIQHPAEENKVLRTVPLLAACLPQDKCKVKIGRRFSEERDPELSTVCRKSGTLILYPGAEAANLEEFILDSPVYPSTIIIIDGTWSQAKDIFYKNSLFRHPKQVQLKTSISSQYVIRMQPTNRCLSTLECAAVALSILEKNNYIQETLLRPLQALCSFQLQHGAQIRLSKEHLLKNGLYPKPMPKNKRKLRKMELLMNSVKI
Chain of UniProt P07711 (P07711 whole entry, looked up): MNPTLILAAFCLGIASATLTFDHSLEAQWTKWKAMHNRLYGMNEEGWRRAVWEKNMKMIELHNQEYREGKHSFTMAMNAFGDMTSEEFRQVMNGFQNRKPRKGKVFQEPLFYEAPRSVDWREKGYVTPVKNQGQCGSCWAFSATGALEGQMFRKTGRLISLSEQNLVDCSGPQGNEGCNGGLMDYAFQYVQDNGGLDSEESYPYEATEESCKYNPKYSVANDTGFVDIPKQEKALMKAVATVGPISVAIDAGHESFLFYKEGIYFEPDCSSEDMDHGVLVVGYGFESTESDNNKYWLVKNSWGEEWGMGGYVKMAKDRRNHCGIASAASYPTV
Chain of UniProt Q9BW60 (Q9BW60 whole entry, looked up): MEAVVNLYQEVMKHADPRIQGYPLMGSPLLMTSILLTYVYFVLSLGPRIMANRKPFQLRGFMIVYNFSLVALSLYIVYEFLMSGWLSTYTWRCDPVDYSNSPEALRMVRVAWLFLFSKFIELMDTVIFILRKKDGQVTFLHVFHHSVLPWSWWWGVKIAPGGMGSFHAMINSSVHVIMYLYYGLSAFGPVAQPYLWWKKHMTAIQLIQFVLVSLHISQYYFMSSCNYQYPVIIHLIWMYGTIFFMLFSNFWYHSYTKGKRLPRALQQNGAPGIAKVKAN

| Target | log2 fold change [1] | log2 fold change [2] | log2 fold change [3] | log2 fold change [4] | log2 fold change [5] | log2 fold change [6] | log2 fold change [7] | log2 fold change [8] | log2 fold change [9] | log2 fold change [10] | log2 fold change [11] | log2 fold change [12] | log2 fold change [13] | log2 fold change [14] | log2 fold change [15] | log2 fold change [16] | log2 fold change [17] | log2 fold change [18] | log2 fold change [19] | log2 fold change [20] |
| --- | --- | --- | --- | --- | --- | --- | --- | --- | --- | --- | --- | --- | --- | --- | --- | --- | --- | --- | --- | --- |
| ELOVL1 (UniProt Q9BW60) | -0.217 | -0.127 | -0.011 | 0.003 | -0.044 | 0.032 | 0.116 | 0.002 | -0.068 | -0.691 (active) | 0.015 | 0.037 | -0.011 | -0.015 | -0.223 | -0.029 | 0.05 | 0.017 | -0.011 | 0 |
| CTSL (UniProt P07711) | -0.124 | -0.247 | -0.045 | 0.017 | 0.014 | 0.196 | -0.074 | -0.037 | 0.019 | -0.306 | 0.113 | 0.05 | 0.085 | 0.038 | 0.024 | 0.032 | 0.049 | 0.018 | -0.008 | 0.02 |
| DDOST (UniProt P39656) | 0.006 | -0.102 | -0.014 | -0.014 | 0.015 | 0.052 | -0.031 | -0.007 | 0.019 | 0.089 | -0.015 | -0.03 | 0.013 | 0.021 | 0.008 | 0.042 | -0.029 | -0.005 | 0.059 | -0.002 |
| DDX39A (UniProt O00148) | 0.037 | -0.104 | 0.034 | -0.096 | -0.037 | -0.123 | -0.002 | 0.018 | 0.038 | -0.016 | 0.018 | -0.149 | -0.061 | 0.007 | -0.143 | -0.213 | 0.111 | -0.041 | -0.016 | -0.032 |
| ECH1 (UniProt Q13011) | 0.019 | 0.276 | 0.024 | 0.036 | -0.032 | -0.021 | 0.023 | 0.052 | -0.041 | 0.694 (active) | -0.037 | 0.727 (active) | 0.053 | 0.519 (active) | 0.122 | -0.023 | -0.012 | -0.031 | -0.035 | -0.024 |
| CTSB (UniProt P07858) | -1.16 (active) | -1.72 (active) | -0.009 | -0.011 | 0.017 | -0.047 | 0.021 | -0.007 | -0.07 | -0.936 (active) | 0.05 | 0.064 | 0 | 0.002 | 0.052 | -0.014 | -0.073 | -0.009 | 0.013 | -0.008 |
| CUX1 isoform 2 (UniProt Q13948) | -0.055 | -0.188 | 0 | -0.002 | -0.112 | 0.043 | 0.317 | 0.033 | 0.016 | 0.055 | -0.065 | -0.012 | -0.07 | 0.006 | 0.03 | -0.049 | 0.061 | 0.048 | 0.056 | -0.062 |
| EXOC7 (UniProt Q9UPT5) | -0.156 | -0.619 (active) | 0.09 | 0.048 | -0.091 | 0.015 | 0.006 | 0.048 | 0.033 | -0.317 (active) | 0.024 | -0.218 | -0.039 | 0.029 | -0.04 | -0.06 | -0.01 | -0.077 | 0.006 | -0.047 |
| DYNC1I2 isoform 5 (UniProt Q13409) | 0.004 | 0.005 | 0.004 | 0.026 | 0.011 | -0.003 | 0.002 | -0.024 | -0.041 | -0.035 | 0.012 | 0.021 | -0.033 | 0.003 | 0.012 | 0.001 | -0.006 | -0.005 | -0.014 | 0.028 |
| DTWD2 (UniProt Q8NBA8) | -0.047 | -0.048 | 0.057 | -0.015 | 0.057 | -0.018 | -0.106 | 0.005 | -0.066 | 0.035 | -0.032 | -0.228 | 0.059 | -0.029 | 0.111 | -0.022 | 0.05 | 0.04 | 0.002 | -0.032 |
| EIF4E isoform 2 (UniProt P06730) | -0.012 | -0.044 | 0.021 | 0.053 | -0.01 | -0.061 | 0.036 | -0.017 | -0.146 | 0.199 | 0.04 | 0.189 | -0.027 | -0.085 | 0 | -0.012 | 0.008 | 0.133 | -0.023 | -0.072 |
| DDB1 (UniProt Q16531) | 0.045 | 0.036 | -0.032 | -0.024 | 0.021 | 0.009 | -0.005 | -0.01 | -0.028 | 0 | 0.04 | 0.04 | 0.004 | -0.025 | 0.001 | 0.002 | -0.033 | -0.035 | 0.003 | 0 |
| EDC4 (UniProt Q6P2E9) | -0.126 | -0.47 (active) | 0.042 | 0 | -0.009 | 0.039 | -0.006 | 0.014 | 0.07 | -0.084 | -0.023 | -0.109 | -0.167 | 0.016 | -0.163 | -0.148 | -0.012 | -0.099 | 0.113 | 0.005 |
| DTYMK (UniProt P23919) | 0.044 | 0.171 | -0.03 | 0.039 | -0.053 | -0.245 (active) | 0.01 | 0.056 | -0.04 | -0.037 | -0.02 | 0.06 | 0 | -0.022 | -0.062 | 0.004 | -0.044 | 0.003 | 0.005 | 0.013 |
| CTNNB1 (UniProt P35222) | 0.2 | -0.162 | -0.116 | 0.887 (active) | -0.027 | -0.304 | -0.151 | 0.124 | -0.185 | 0.379 | 0.032 | 1.08 (active) | 0.037 | 0.148 | -0.065 | 0.074 | -0.145 | -0.025 | 0.079 | -0.015 |
| FADS3 (UniProt Q9Y5Q0) | -0.02 | 0.095 | 0.013 | -0.016 | 0.046 | -0.116 | -0.05 | -0.019 | -0.13 | -0.231 | 0.035 | 0.037 | -0.051 | -0.061 | 0.026 | 0.048 | 0.024 | -0.079 | 0.02 | 0.026 |
